Publication PMC5540273 (PLoS ONE, 2017)

Experiments:
Details in all cases: concentration: 1 μM,replicates: in singlicate; n = 1
TESK1 = test system: TESK1
TGFBR1 = test system: TGFBR1
TGFBR2 = test system: TGFBR2
TIE1 = test system: TIE1
TIE2 = test system: T1, TIE2
T1 construct: gene TEK

TLK1 = test system: TLK1
TLK2 = test system: TLK2
TNIK = test system: TNIK
TNK1 = test system: TNK1
TNK2 = test system: TNK2
TNNI3K = test system: TNNI3K
TRKA = test system: T2, TRKA
T2 construct: gene NTRK1

TRKB = test system: TRKB
TRKC = test system: T3, TRKC
T3 construct: gene NTRK3

TRPM6 = test system: TRPM6
TSSK1B = test system: TSSK1B
TSSK3 = test system: TSSK3
TTK = test system: TTK
TXK = test system: TXK
[1] = test system: TYK2(JH1domain-catalytic)
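Further: KINOMEscan kinase panel screen.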

| Compound | %Inh (TESK1) | %Inh (TGFBR1) | %Inh (TGFBR2) | %Inh (TIE1) | %Inh (TIE2) | %Inh (TLK1) | %Inh (TLK2) | %Inh (TNIK) | %Inh (TNK1) | %Inh (TNK2) | %Inh (TNNI3K) | %Inh (TRKA) | %Inh (TRKB) | %Inh (TRKC) | %Inh (TRPM6) | %Inh (TSSK1B) | %Inh (TSSK3) | %Inh (TTK) | %Inh (TXK) | %Inh [1] |
| --- | --- | --- | --- | --- | --- | --- | --- | --- | --- | --- | --- | --- | --- | --- | --- | --- | --- | --- | --- | --- |
| C[C@@H](Oc1cc(-n2cnc3cc(-c4ccncc4)ccc32)sc1C(N)=O)c1ccccc1Cl [GSK479719] | 0% | 1% | 0% | 84% | 27% | 0% | 0% | 11% | 20% | 37% | 29% | 66% | 52% | 50% | 0% | 34% | 13% | 2% | 0% | 25% |
| C[C@@H](Oc1cc(-n2cnc3ccc(-c4ccncc4)cc32)sc1C(N)=O)c1ccccc1Cl [GSK483724] | 37% | 0% | 0% | 41% | 0% | 0% | 0% | 9% | 0% | 25% | 6% | 57% | 7% | 18% | 34% | 29% | 17% | 34% | 11% | 18% |
| Cn1ccc2ncnc(Oc3ccc(NC(=O)Nc4cccc(C(F)(F)F)c4)c(F)c3)c21 | 11% | 0% | 19% | 96.7% | 92.8% | 0% | 2% | 0% | 17% | 0% | 82% | 100% | 88% | 96.4% | 0% | 0% | 0% | 18% | 0% | 0% |
| CS(=O)c1ccc(-c2coc3ccc(-c4n[nH]c(=O)o4)cc23)cc1 (stereo not shown) | 0% | 24% | 18% | 0% | 10% | 35% | 0% | 0% | 0% | 0% | 0% | 26% | 0% | 39% | 0% | 0% | 0% | 0% | 4% | 9% |
| CSc1nccc(-c2c(-c3ccc(F)cc3)ncn2CCCN2CCOCC2)n1.Cl [SB-217146] | 0% | 0% | 0% | 0% | 0% | 0% | 15% | 0% | 26% | 0% | 0% | 0% | 0% | 0% | 10% | 0% | 0% | 0% | 0% | 13% |
| Cc1cccc(-c2nc(Nc3ccncc3)c3sccc3n2)n1 [GW869641] | 10% |  | 95.6% | 43% | 38% | 0% | 9% | 55% | 26% | 0% | 7% | 6% | 6% | 5% | 38% | 0% | 24% | 27% | 0% | 20% |
| COC(=O)c1cccc(NC(=O)NC2CCN(c3ccnc(NCc4ccc(F)cc4)n3)CC2)c1 [GSK1379860] | 16% | 25% | 0% | 0% | 0% | 0% | 0% | 0% | 0% | 15% | 0% | 0% | 12% | 24% | 0% | 0% | 11% | 0% | 7% | 13% |
| Cn1ccc2ncnc(Oc3ccc(NC(=O)Nc4cnn(C(C)(C)C)c4)c(Cl)c3)c21 | 0% | 13% | 5% | 78% | 73% | 17% | 0% | 72% | 0% | 0% | 54% | 39% | 56% | 82% | 0% | 0% | 7% | 4% | 0% | 0% |
| CCNCC(Cc1ccccc1)NC(=O)c1cc(Br)c(-c2ccnc3[nH]ccc23)s1.Cl.Cl (stereo not shown) [GSK1383280] | 24% | 0% | 0% | 75% | 0% | 18% | 16% | 50% | 0% | 10% | 11% | 90% | 77% | 50% | 8% | 60% | 13% | 67% | 0% | 46% |
| O=C(Nc1ccccc1)c1cccc(Oc2ccc3nccn3n2)c1 | 0% | 0% | 0% | 94.1% | 0% | 100% | 0% | 0% | 33% | 0% | 2% | 0% | 0% | 21% | 0% | 0% | 0% | 0% | 0% | 5% |
| CCCC(=O)Nc1n[nH]c2ncccc12 [SB-601436] | 5% | 0% | 0% | 0% | 0% | 0% | 0% | 0% | 0% | 0% | 0% | 0% | 6% | 28% | 2% | 0% | 0% | 0% | 0% | 0% |
| FC(F)(F)c1cc(Br)cc(Nc2nccc(-c3cnn4ncccc34)n2)c1 [GW810578] | 11% | 27% | 99.3% | 18% | 0% | 0% | 14% | 0% | 36% | 0% | 66% | 48% | 0% | 1% | 0% | 5% | 5% | 41% | 7% | 0% |
| Cn1ccc2ncnc(Oc3ccc(NC(=O)Nc4cncc(C(F)(F)F)c4)c(Cl)c3)c21 | 0% | 0% | 0% | 80% | 92.8% | 5% | 0% | 0% | 0% | 0% | 61% | 51% | 55% | 88% | 0% | 0% | 0% | 0% | 0% | 0% |
| CN(c1ccc2c(c1)nc(NCc1ccc(F)cc1)n2C)c1ccnc(Nc2ccc(CS(C)(=O)=O)cc2)n1.Cl [GW813244] | 4% | 0% | 2% | 92.2% | 37% | 15% | 10% | 22% | 43% | 0% | 11% | 0% | 7% | 0% | 24% | 0% | 4% | 0% | 80% | 36% |
| COc1cc(Nc2nccc(N3CCC(NC(=O)c4cccc(C#N)c4)C3)n2)cc(OC)c1OC (stereo not shown) [GSK1379751] | 19% | 4% | 0% | 32% | 0% | 4% | 0% | 0% | 98.9% | 10% | 14% | 60% | 53% | 64% | 0% | 10% | 7% | 0% | 9% | 72% |
| Cc1ccn2nc(-c3ccc(F)cc3)c(-c3ccncc3)c2c1.Cl [GW457859] | 34% | 12% | 0% | 0% | 0% | 6% | 0% | 58% | 0% | 0% | 0% | 6% | 39% | 24% | 14% | 0% | 0% | 0% | 20% | 26% |
| Cc1ccc(Nc2ccnc(Nc3ccc4c(c3)CS(=O)(=O)C4)n2)cc1O.Cl [GW579362] | 53% | 82% | 99.4% | 88% | 56% | 30% | 35% | 68% | 85% | 80% | 70% | 100% | 91.7% | 78% | 25% | 1% | 27% | 81% | 90% | 96.9% |
| NC(=O)Nc1sc(-c2ccc(F)cc2)cc1C(N)=O [GW789449] | 24% | 27% | 0% | 0% | 12% | 4% | 0% | 33% | 32% | 26% | 24% | 98.6% | 89% | 67% | 1% | 0% | 0% | 32% | 21% | 98.6% |
| COc1cc2c(Nc3ccc(NC(=O)c4ccccc4)cc3)ncnc2cc1OCCCN1CCOCC1 [GSK301329] | 37% | 0% | 0% | 24% | 0% | 0% | 0% | 0% | 56% | 66% | 9% | 84% | 0% | 0% | 23% | 0% | 16% | 50% | 4% | 2% |
